Inconclusive results are not listed. The source made the active and inactive calls. Rule for the calls: active = hit-call score of the fitted dose curve at least 0.9, where 1 is the maximum; inconclusive = response in the unintended direction; inactive = score below 0.9.
Target: Retinoic acid receptor alpha (Homo sapiens) (UniProt P10276)
Test: ATG_RARa_TRANS: Attagene TRANS-FACTORIAL HepG2 Assay for human Retinoic Acid Receptor alpha (RARa) (AID 2283005);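 for AC50: potency for increased reporter signal meaning RARa activation over DMSO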
Method: ATG_TRANS is a cell-based, multiplexed-readout assay that uses HepG2, a human liver cell line, with measurements taken at 24 hours after chemical dosing in a 24-well plate.ATG_RARa_TRANS is one of 30 assay component(s) measured or calculated from the ATG_TRANS assay. It is designed to make measurements of mRNA induction, a form of inducible reporter, as detected with fluorescence intensity signals by Reverse transcription polymerase chain reaction (RT-PCR) and Capillary electrophoresis technology.Data from the assay component ATG_RARa_TRANS was analyzed into 1 assay endpoint. This assay endpoint, ATG_RARa_TRANS, was analyzed in the positive analysis fitting direction relative to DMSO as the negative control and baseline of activity. Using a type of inducible reporter, measures of mRNA for gain-of-signal activity can be used to understand the reporter gene at the transcription factor-level as they relate to the gene RARA. Furthermore, this assay endpoint can be referred to as a primary readout, because this assay has produced multiple assay endpoints where this one serves a reporter gene function. To generalize the intended target to other relatable targets, this assay endpoint is annotated to the nuclear receptor intended target family, where the subfamily is non-steroidal.
Human liver HepG2 cells are transiently transfected with multiple reporter transcription units (MRTUs) in 6-well plates using FuGene 6 reagent (Roche; 3 ml FuGene/1 mg DNA). The MRTU constructs are regulated by a cis-regulating element (promoter). […] A major difference between the CIS and TRANS system is that in CIS activities of endogenous TFs are measured, whereas the TRANS assay evaluates changes in activities of exogenous, chimeric NR-Gal4 proteins. […] At the end of 24 hour incubation, total RNA was isolated using TriZol reagent (Invitrogen). The isolated RNA is then reverse-transcribed using oligo(dT) primer and Mo-MLV reverse transcriptase (Invitrogen) with DNAse I (Ambion) treatment for 30 min. The one-tenth of the produced cDNA was amplified by PCR using Taq DNA polymerase (Invitrogen) and two reporter sequence-specific primers. The PCR products were fluorescently labeled by primer extension with 6-arboxyfluorescein (6-FAM) 5'-labeled reporter sequence-specific primer (2 min at 95 C, 20 s at 68 C and 10 min at 72 C) and these products were digested with 5U of HpaI (New England Biolabs) for 2h at 37 C. The fragments were purified using Qiaquick PCR columns (Qiagen), analyzed on an ABI 3130xL genetic analyzer (Applied Biosystems) with peak positions identified by using a set of X-rhodamine (ROX)-labeled MapMarker1000 molecular weight standards (BioVentures). The raw capillary electrophoresis data was processed using Attagraph software (Attagene).

Retinoic acid receptor alpha (Homo sapiens), sequence (P10276 whole entry, looked up): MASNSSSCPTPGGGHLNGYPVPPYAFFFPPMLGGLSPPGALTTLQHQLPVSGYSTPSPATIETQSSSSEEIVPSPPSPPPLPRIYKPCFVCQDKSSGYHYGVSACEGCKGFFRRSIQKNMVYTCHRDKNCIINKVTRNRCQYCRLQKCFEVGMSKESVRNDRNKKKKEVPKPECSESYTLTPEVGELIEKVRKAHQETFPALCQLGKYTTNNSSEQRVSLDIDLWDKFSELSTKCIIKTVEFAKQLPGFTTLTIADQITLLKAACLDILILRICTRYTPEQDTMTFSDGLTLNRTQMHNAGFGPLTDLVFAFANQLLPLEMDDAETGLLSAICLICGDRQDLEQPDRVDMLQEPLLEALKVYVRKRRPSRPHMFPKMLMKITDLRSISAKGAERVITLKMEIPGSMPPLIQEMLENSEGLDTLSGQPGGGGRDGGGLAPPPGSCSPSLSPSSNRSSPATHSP

| Structure (SMILES) | outcome | AC50 |
| --- | --- | --- |
| CCc1c(Br)c(Br)c(Br)c(Br)c1Br | inactive | – |
| CO[Si](OC)(c1ccccc1)c1ccccc1 | inactive | – |
| CCCCCCCCCCCCCCCC[N+](C)(C)Cc1ccccc1 | inactive | – |
| O=C(O)C(F)(F)C(F)(F)OC(F)(F)F | inactive | – |
| C=C(C)C(=O)OCCC(F)(F)C(F)(F)C(F)(F)C(F)(F)C(F)(C(F)(F)F)C(F)(F)F | inactive | – |
| FC(F)(F)C(F)(F)C(F)(F)C(F)(F)CCI | inactive | – |
| CCCCCCS | inactive | – |
| OCC(F)(F)C(F)(F)C(F)(F)F | inactive | – |
| O=C(O)C(F)(F)C(F)(F)C(F)(F)C(F)(F)C(F)(F)C(F)(F)C(F)(F)C(F)(F)C(F)(F)C(F)(F)C(F)(F)C(F)(F)F | inactive | – |
| [Co] | inactive | – |
| CCCCCCCCC(F)(F)C(F)(F)C(F)(F)C(F)(F)C(F)(F)C(F)(F)F | inactive | – |
| FC(F)(F)C(F)(F)C(F)(F)C(F)(F)C(F)(F)C(F)(F)C(F)(F)C(F)(F)F | inactive | – |
| Nc1cc(Cl)c(N)c(Cl)c1 | – | 43 µM (active) |
| OCC(F)(F)C(F)(F)C(F)(F)C(F)(F)C(F)(F)C(F)F | inactive | – |
| FC(F)(F)C(F)(F)C(F)(F)C(F)(F)C(F)(F)C(F)(F)C(F)(F)Br | inactive | – |
| C=CC(F)(F)C(F)(F)C(F)(F)C(F)(F)C(F)(F)C(F)(F)C(F)(F)C(F)(F)F | inactive | – |
| OC[C@@H](O)[C@@H](O)[C@H](O)[C@@H](O)CO | inactive | – |
| O=C(O)C(F)(OC(F)(F)C(F)(OC(F)(F)C(F)(OC(F)(F)C(F)(F)C(F)(F)F)C(F)(F)F)C(F)(F)F)C(F)(F)F (stereo not drawn) | inactive | – |
| CC(C)(C)C(=O)CC(=O)C(F)(F)C(F)(F)C(F)(F)F | inactive | – |

| Structure (SMILES) | outcome | AC50 |
| --- | --- | --- |
| FC(F)(F)C(F)(F)C(F)(F)CI | inactive | – |
| C=C(C)C(=O)OCC(F)(F)C(F)(F)C(F)(F)F | inactive | – |
| O=C(Cl)C(F)(F)C(F)(F)C(F)(F)C(F)(F)C(F)(F)C(F)(F)C(F)(F)C(F)(F)F | inactive | – |
| Cc1cc(C)cc(O)c1 | inactive | – |
| O=C(O)C(F)(F)C(F)(F)F | inactive | – |
| O=C(O)C(F)(F)C(F)(F)C(F)(F)C(F)(F)C(F)(F)C(F)(F)C(F)(F)C(F)(F)C(F)(F)C(F)(F)C(F)(F)C(F)(F)C(F)(F)F | inactive | – |
| O=C(O)C(F)(OC(F)(F)C(F)(OC(F)(F)C(F)(F)C(F)(F)F)C(F)(F)F)C(F)(F)F (stereo not drawn) | inactive | – |
| FC1CC(F)(F)C(F)(F)C1(F)F (stereo not drawn) | inactive | – |
| O[Si](c1ccccc1)(c1ccccc1)c1ccccc1 | inactive | – |
| O=S(=O)(O)C(F)(F)C(F)(F)C(F)(F)C(F)(F)C(F)(F)C(F)(F)C(F)(F)F | inactive | – |
| OCC(F)(F)C(F)(F)C(F)(F)C(F)(F)C(F)(F)C(F)(F)F | inactive | – |
| CC(C)OC(=O)c1ccccc1C(=O)OC(C)C | inactive | – |
| C1COCCN1 | inactive | – |
| O=C(O)C(F)(F)C(F)(F)C(F)F | inactive | – |
| CCCCOCCOCCOC(=O)CCCCC(=O)OCCOCCOCCCC | inactive | – |
| FC(F)(F)C(F)(F)C(F)(F)N(C(F)(F)C(F)(F)C(F)(F)F)C(F)(F)C(F)(F)C(F)(F)F | inactive | – |
| CC(C)(C)c1ccc(OC2CCCCC2O)cc1 (stereo not drawn) | inactive | – |
| CC/C=C\CCOC(=O)c1ccccc1 | inactive | – |
| FC(F)(F)C(F)(F)C(F)(F)C(F)(F)C(F)(F)C(F)(F)CC1CO1 (stereo not drawn) | inactive | – |
